According to PubChem BioAssay (EPA / NIEHS):
Active and inactive are the calls of the source. How the source made its calls: active means hit-call score of the fitted dose curve at least 0.9, where 1 is the maximum; inactive means score below 0.9.

Assays:
[1] = read-out: Interleukin-6 (IL6), IL6 (gene 3569); assay: BSK_CASM3C_IL6: BioMAP Diversity Plus: CASM3C Assay for Interleukin-6 (IL6) Biomarker Activity for (AID 2283040); conditions: primary human coronary artery smooth muscle cells; actives raise or lower the signal
[2] = read-out: Tissue plasminogen activator (tPA), PLAT (gene 5327); assay: BSK_BE3C_tPA: BioMAP Diversity Plus: BE3C Assay for Tissue plasminogen activator (tPA) Biomarker Activity (AID 2283041); conditions: primary human bronchial epithelial cells; actives raise or lower the signal;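 further: tPA level quantified by ELISA one day after compound addition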
How it was run: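 Primary human lung bronchial epithelial cultures receive test chemical; after 24 h, tPA is quantified by ELISA, and gain or loss of signal is fitted bidirectionally relative to DMSO baseline.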

[3] = read-out: Interleukin-8 (IL8), CXCL8 (gene 3576); assay: BSK_CASM3C_IL8: BioMAP Diversity Plus: CASM3C Assay for Interleukin-8 (IL8) Biomarker Activity (AID 2283042); conditions: primary human coronary artery smooth muscle cells; actives raise or lower the signal;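 further: IL-8 protein level quantified by ELISA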
[4] = read-out: Human Leukocyte Antigen - DR isotype (HLADR), HLA-DRA (gene 3122); assay: BSK_CASM3C_HLADR: BioMAP Diversity Plus: CASM3C Assay for Human Leukocyte Antigen - DR isotype (HLADR) Biomarker Activity (AID 2283043); conditions: primary human coronary artery smooth muscle cells; actives raise or lower the signal;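 further: cell-surface HLA-DR protein level quantified by ELISA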
[5] = read-out: Macrophage colony-stimulating factor (MCSF), CSF1 (gene 1435); assay: BSK_CASM3C_MCSF: BioMAP Diversity Plus: CASM3C Assay for Macrophage colony-stimulating factor (MCSF) Biomarker Activity (AID 2283044); conditions: primary human coronary artery smooth muscle cells; actives raise or lower the signal;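 further: M-CSF protein amount quantified by ELISA after 24 h exposure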
[6] = read-out: Low-density lipoprotein receptor (LDLR), LDLR (gene 3949); assay: BSK_CASM3C_LDLR: BioMAP Diversity Plus: CASM3C Assay for Low-density lipoprotein receptor (LDLR) Biomarker Activity (AID 2283045); conditions: primary human coronary artery smooth muscle cells; actives raise or lower the signal;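 further: LDLR protein level on the cell surface quantified by ELISA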
[7] = read-out: Monocyte Chemoattractant Protein-1 (MCP1), CCL2 (gene 6347); assay: BSK_CASM3C_MCP1: BioMAP Diversity Plus: CASM3C Assay for Monocyte Chemoattractant Protein-1 (MCP1) Biomarker Activity (AID 2283046); conditions: primary human coronary artery smooth muscle cells; actives raise or lower the signal;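 further: MCP-1 level quantified by ELISA 24 h after dosing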
[8] = BSK_CASM3C_Proliferation: Cell Proliferation Assessment in the BioMAP Diversity Plus: CASM3C Assay (AID 2283047); conditions: primary human coronary artery smooth muscle cells;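 further: sulforhodamine B total protein stain as relative cell number at 560 nm; sub-confluent cells exposed 48 h before staining; fitted both ways against DMSO so gain or loss of cell number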
[9] = read-out: Monokine induced gamma interferon (MIG), CXCL9 (gene 4283); assay: BSK_CASM3C_MIG: BioMAP Diversity Plus: CASM3C Assay for Monokine induced gamma interferon (MIG) Biomarker Activity (AID 2283048); conditions: primary human coronary artery smooth muscle cells; actives raise or lower the signal;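 further: MIG protein level measured by ELISA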
[10] = read-out: serum amyloid A (SAA), SAA1 (gene 6288); assay: BSK_CASM3C_SAA: BioMAP Diversity Plus: CASM3C Assay for serum amyloid A (SAA) Biomarker Activity (AID 2283049); conditions: primary human coronary artery smooth muscle cells; actives raise or lower the signal;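 further: SAA protein level quantified by ELISA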
[11] = BSK_CASM3C_SRB: Viability Assessment in the BioMAP Diversity Plus: CASM3C Assay (AID 2283050); conditions: primary human coronary artery smooth muscle cells;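 further: total protein by SRB staining as cytotoxicity measure in parallel cultures; cells exposed to compound for 24 h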
[12] = read-out: Thrombomodulin, THBD (gene 7056); assay: BSK_CASM3C_Thrombomodulin: BioMAP Diversity Plus: CASM3C Assay for Thrombomodulin Biomarker Activity (AID 2283051); conditions: primary human coronary artery smooth muscle cells; actives raise or lower the signal;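 further: thrombomodulin protein level measured by ELISA 24 h after dosing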
[13] = read-out: Tissue Factor, F3 (gene 2152); assay: BSK_CASM3C_TissueFactor: BioMAP Diversity Plus: CASM3C Assay for Tissue Factor Biomarker Activity (AID 2283052); conditions: primary human coronary artery smooth muscle cells; actives raise or lower the signal;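 further: cell surface tissue factor protein level read by ELISA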
[14] = read-out: Interferon-gamma inducible Protein 10 (IP10), CXCL10 (gene 3627); assay: BSK_hDFCGF_IP10: BioMAP Diversity Plus: hDFCGF Assay for Interferon-gamma inducible Protein 10 (IP10) Biomarker Activity (AID 2283053); conditions: primary human foreskin fibroblasts; actives raise or lower the signal
How it was run: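 Primary foreskin fibroblasts, human; 24 h compound exposure; IP-10 by ELISA; bidirectional fit vs DMSO.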

[15] = read-out: Urokinase-type plasminogen activator receptor (uPAR), PLAUR (gene 5329); assay: BSK_CASM3C_uPAR: BioMAP Diversity Plus: CASM3C Assay for Urokinase-type plasminogen activator receptor (uPAR) Biomarker Activity (AID 2283054); conditions: primary human coronary artery smooth muscle cells; actives raise or lower the signal;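 further: cell-surface uPAR protein level quantified by ELISA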
[16] = read-out: Vascular cell adhesion molecule 1 (VCAM1), VCAM1 (gene 7412); assay: BSK_CASM3C_VCAM1: BioMAP Diversity Plus: CASM3C Assay for Vascular cell adhesion molecule 1 (VCAM1) Biomarker Activity (AID 2283055); conditions: primary human coronary artery smooth muscle cells; actives raise or lower the signal;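 further: VCAM-1 protein level quantified by ELISA on the cells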
[17] = read-out: Epidermal growth factor receptor (EGFR), EGFR (gene 1956); assay: BSK_hDFCGF_EGFR: BioMAP Diversity Plus: hDFCGF Assay for Epidermal growth factor receptor (EGFR) Biomarker Activity (AID 2283057); conditions: primary human foreskin fibroblasts; actives raise or lower the signal
How it was run: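 hDFCGF system, primary human foreskin fibroblasts; compound 24 h; EGFR measured by ELISA; DMSO = negative control/baseline; bidirectional fitting.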

[18] = read-out: Interleukin-8 (IL8), CXCL8 (gene 3576); assay: BSK_hDFCGF_IL8: BioMAP Diversity Plus: hDFCGF Assay for Interleukin-8 (IL8) Biomarker Activity (AID 2283058); conditions: primary human foreskin fibroblasts; actives raise or lower the signal
How it was run: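 hDFCGF human dermal fibroblasts; 24 h chemical exposure; IL-8 by ELISA; bidirectional curve fit vs DMSO baseline; gain or loss of signal scored.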

[19] = BSK_hDFCGF_Proliferation: Cell Proliferation Assessment in the BioMAP Diversity Plus: hDFCGF Assay (AID 2283059); conditions: primary human foreskin fibroblasts;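 further: curves fitted for both rise and fall of signal versus DMSO baseline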
How it was run: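 Steps: dose primary human dermal fibroblasts (foreskin); […] fix in 10% TCA; stain with 0.1% SRB; read 560 nm; fit gain or loss of signal against DMSO.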

Measured: AC50

C#C[C@]1(O)CC[C@H]2[C@@H]3CCc4cc(OC)ccc4[C@H]3CC[C@@]21C
inactive: [1] | [2] | [3] | [4] | [5] | [6] | [7] | [9] | [10] | [11] | [12] | [14] | [15] | [16] | [18]
active: [8] 0.253 µM | [13] 0.016 µM | [17] 0.016 µM | [19] 4.67 µM

Oc1ccc(Nc2ccccc2)cc1
active: [4] 2.54 µM | [6] 2.43 µM | [8] 30.1 µM | [12] 5.45 µM | [13] 11 µM | [19] 26.5 µM
inactive: [1] | [2] | [3] | [5] | [7] | [9] | [10] | [11] | [14] | [15] | [16] | [17] | [18]

FC(F)(F)C(F)(F)C(F)(F)C(F)(F)C(F)(F)C(F)(F)CCS
inactive: [1] | [2] | [3] | [4] | [5] | [6] | [7] | [8] | [9] | [10] | [11] | [12] | [13] | [14] | [15] | [16] | [17] | [18] | [19]

CCCCOCCOCCOC(=O)CCCCC(=O)OCCOCCOCCCC
inactive: [1] | [2] | [3] | [4] | [5] | [6] | [7] | [8] | [9] | [10] | [11] | [12] | [13] | [14] | [15] | [16] | [17] | [18] | [19]

O=C(O)C(F)(F)C(F)(F)C(F)(F)C(F)(F)F
inactive: [1] | [2] | [3] | [4] | [5] | [6] | [7] | [8] | [9] | [10] | [11] | [12] | [13] | [14] | [15] | [16] | [17] | [18] | [19]

FC(F)(F)C(F)(F)C(F)(F)N(C(F)(F)C(F)(F)C(F)(F)F)C(F)(F)C(F)(F)C(F)(F)F
inactive: [1] | [2] | [3] | [4] | [5] | [6] | [7] | [8] | [9] | [10] | [11] | [12] | [13] | [14] | [15] | [16] | [17] | [18] | [19]

O=C(O)C(F)(F)C(F)(F)OC(F)(F)F
inactive: [1] | [2] | [3] | [4] | [5] | [6] | [7] | [8] | [9] | [10] | [11] | [12] | [13] | [14] | [15] | [16] | [17] | [18] | [19]

COC(=O)CCC(F)(F)C(F)(F)C(F)(F)C(F)(F)F
inactive: [1] | [2] | [3] | [4] | [5] | [6] | [7] | [8] | [9] | [10] | [11] | [12] | [13] | [14] | [15] | [16] | [17] | [18] | [19]
